Measurements as given in the supplement of paper PMC10849652.
Targets with a hit are over-represented here; the source holds about 7,900 in all. About 0.6% of all pairs of compound and target were hits.

What was measured:
Assay in all cases: log2 fold change, soluble protein after heating vs DMSO (PISA); higher = thermal stabilisation; K562 cells, 10 uM, 30 min; active = over 0.2 and 3.5 SD of the protein, either way, in both replicates (recomputed)
[1] = compound: NC(=O)Nc1cc(-c2cccc(F)c2)sc1C(=O)N[C@H]1CCCNC1
Procedure, shortened: (§1)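 Thermal stability values are relative to control samples and come from duplicates. They are expressed as log2 fold changes. For measurement, K562 cells (2×10^6 cells/mL) received 10 μM compound for 30 min, and aliquots were heated for 3 min over 48°C-58°C, pooled, and extracted at 4°C in PBS with 0.5% NP-40. Soluble protein, the supernatant after 21,000xg for 90 min, was quantified by TMTpro 16plex LC-MS/MS with equalised channel sums.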

[2] = compound: NC1(c2ccc(-c3nc4ccn5c(=O)[nH]nc5c4cc3-c3ccccc3)cc2)CCC1
Procedure, shortened: as §1

[3] = compound: NCC(=O)Nc1ccc(-n2nc(C(F)(F)F)cc2-c2ccc3c(ccc4ccccc43)c2)cc1
Procedure, shortened: as §1

entinostat = compound: Nc1ccccc1NC(=O)c1ccc(CNC(=O)OCc2cccnc2)cc1 [entinostat]
Procedure, shortened: as §1

vorinostat = compound: O=C(CCCCCCC(=O)Nc1ccccc1)NO [vorinostat]
Procedure, shortened: as §1

citarinostat = compound: O=C(CCCCCCNC(=O)c1cnc(N(c2ccccc2)c2ccccc2Cl)nc1)NO [citarinostat]
Procedure, shortened: as §1

silmitasertib = compound: O=C(O)c1ccc2c(c1)nc(Nc1cccc(Cl)c1)c1ccncc12 [silmitasertib]
Procedure, shortened: as §1

[4] = compound: O=C1NC(=O)C(c2cnc3ccccn23)=C1c1cn2c3c(cc(F)cc13)CN(C(=O)N1CCCCC1)CC2
Procedure, shortened: as §1

[5] = compound: c1cc(OCCN2CCCCC2)cc(-c2n[nH]c3ccc(-c4nnc[nH]4)cc23)c1
Procedure, shortened: as §1

[6] = compound: NC(=O)c1cnc(N[C@@H]2CCCC[C@@H]2N)nc1Nc1cccc(-n2nccn2)c1
Procedure, shortened: as §1

Measured: log2 fold change

PCID2 (UniProt Q5JVF3)
Sequence of UniProt Q5JVF3 (Q5JVF3 whole entry, looked up): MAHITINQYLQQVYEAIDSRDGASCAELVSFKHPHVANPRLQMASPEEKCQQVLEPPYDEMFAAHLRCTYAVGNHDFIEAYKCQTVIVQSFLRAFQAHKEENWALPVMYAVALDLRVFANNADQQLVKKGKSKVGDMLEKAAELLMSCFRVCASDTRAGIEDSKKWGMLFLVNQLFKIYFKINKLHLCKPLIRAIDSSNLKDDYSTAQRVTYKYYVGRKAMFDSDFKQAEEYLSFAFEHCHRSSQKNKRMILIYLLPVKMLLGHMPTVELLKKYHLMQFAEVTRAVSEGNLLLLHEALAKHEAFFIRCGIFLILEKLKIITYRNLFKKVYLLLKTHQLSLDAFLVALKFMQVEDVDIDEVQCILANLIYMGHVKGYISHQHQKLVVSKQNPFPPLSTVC
inactive: [1] -0.019 | [2] -0.103 | [3] 0.06 | entinostat 0.12 | vorinostat 0.199 | citarinostat -0.004 | silmitasertib 0.038 | [4] -0.15 | [5] 0.062

PDE4A (UniProt P27815)
active: [6] -0.67
inactive: [3] 0.047 | [4] -0.017

PDE4DIP (UniProt E9PS60)
inactive: [3] -0.172 | citarinostat 0.06 | [5] -0.051

PMS2CL (UniProt Q68D20)
Sequence of UniProt Q68D20 (Q68D20 whole entry, looked up): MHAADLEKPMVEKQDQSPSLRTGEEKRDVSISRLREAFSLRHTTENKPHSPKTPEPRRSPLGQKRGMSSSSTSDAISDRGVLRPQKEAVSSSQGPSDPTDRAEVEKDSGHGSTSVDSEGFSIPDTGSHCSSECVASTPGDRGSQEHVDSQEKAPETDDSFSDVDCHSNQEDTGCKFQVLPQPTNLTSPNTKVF
inactive: [2] 0.185 | silmitasertib 0.095 | [4] 0.062

PHC3 isoform 7 (UniProt Q8NDX5)
Sequence of UniProt Q8NDX5 (Q8NDX5 whole entry, looked up): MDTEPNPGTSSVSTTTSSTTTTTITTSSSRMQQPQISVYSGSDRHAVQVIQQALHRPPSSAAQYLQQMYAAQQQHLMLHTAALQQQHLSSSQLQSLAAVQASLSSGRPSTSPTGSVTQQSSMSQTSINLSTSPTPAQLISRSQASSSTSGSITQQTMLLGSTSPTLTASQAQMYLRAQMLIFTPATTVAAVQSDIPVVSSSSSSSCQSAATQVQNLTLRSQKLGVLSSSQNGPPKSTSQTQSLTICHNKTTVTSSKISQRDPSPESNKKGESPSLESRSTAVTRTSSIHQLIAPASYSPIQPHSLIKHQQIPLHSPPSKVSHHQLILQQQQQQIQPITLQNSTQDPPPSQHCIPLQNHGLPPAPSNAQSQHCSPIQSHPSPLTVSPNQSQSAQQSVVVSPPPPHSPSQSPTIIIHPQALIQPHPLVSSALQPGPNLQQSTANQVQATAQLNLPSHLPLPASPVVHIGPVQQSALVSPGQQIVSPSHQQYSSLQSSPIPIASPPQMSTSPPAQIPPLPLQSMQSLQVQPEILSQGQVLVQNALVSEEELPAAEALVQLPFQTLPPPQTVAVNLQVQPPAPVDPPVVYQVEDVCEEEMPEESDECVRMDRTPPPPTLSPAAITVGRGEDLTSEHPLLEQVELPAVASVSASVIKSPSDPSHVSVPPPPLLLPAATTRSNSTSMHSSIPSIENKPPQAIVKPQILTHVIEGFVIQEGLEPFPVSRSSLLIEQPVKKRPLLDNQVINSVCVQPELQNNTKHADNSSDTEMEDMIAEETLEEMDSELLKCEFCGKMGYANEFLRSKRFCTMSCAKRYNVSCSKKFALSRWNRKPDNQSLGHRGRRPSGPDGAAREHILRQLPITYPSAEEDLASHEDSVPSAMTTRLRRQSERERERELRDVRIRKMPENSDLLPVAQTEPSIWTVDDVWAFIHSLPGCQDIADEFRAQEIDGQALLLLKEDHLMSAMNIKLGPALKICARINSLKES
active: [4] 0.567
inactive: [1] 0.158 | [2] -0.125 | entinostat 0.1 | citarinostat 0.172 | silmitasertib -0.018 | [5] -0.014

PHRF1 (UniProt Q9P1Y6)
inactive: [2] 0.148 | silmitasertib 0.176

PRKX (UniProt P51817)
inactive: [2] -0.243 | silmitasertib 0.153

PDSS2 (UniProt Q86YH6)
Sequence of UniProt Q86YH6 (Q86YH6 whole entry, looked up): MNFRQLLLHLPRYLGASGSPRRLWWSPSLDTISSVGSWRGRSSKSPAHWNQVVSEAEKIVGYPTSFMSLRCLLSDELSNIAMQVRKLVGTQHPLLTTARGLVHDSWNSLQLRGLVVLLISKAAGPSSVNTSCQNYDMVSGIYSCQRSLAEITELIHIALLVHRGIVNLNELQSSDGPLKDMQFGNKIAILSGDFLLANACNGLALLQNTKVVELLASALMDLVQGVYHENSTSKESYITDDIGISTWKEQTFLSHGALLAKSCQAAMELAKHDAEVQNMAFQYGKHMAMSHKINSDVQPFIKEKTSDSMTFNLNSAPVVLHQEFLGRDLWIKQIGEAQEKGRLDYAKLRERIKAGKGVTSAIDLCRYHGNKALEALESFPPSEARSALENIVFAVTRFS
inactive: [1] -0.108 | [6] -0.015 | [3] 0.011 | entinostat -0.009 | vorinostat 0.041 | citarinostat 0.018 | [4] 0.026 | [5] -0.029

PRKD2 (UniProt M0R346)
inactive: [1] -0.279 | entinostat 0.032 | vorinostat 0.021 | [4] -0.15

PSMC3 (UniProt E9PLG2)
inactive: [1] -0.62 | [2] -0.077 | [3] 0.117 | entinostat -0.438 | silmitasertib 0.097 | [4] -0.327

POGZ (UniProt Q7Z3K3)
Sequence of UniProt Q7Z3K3 (Q7Z3K3 whole entry, looked up): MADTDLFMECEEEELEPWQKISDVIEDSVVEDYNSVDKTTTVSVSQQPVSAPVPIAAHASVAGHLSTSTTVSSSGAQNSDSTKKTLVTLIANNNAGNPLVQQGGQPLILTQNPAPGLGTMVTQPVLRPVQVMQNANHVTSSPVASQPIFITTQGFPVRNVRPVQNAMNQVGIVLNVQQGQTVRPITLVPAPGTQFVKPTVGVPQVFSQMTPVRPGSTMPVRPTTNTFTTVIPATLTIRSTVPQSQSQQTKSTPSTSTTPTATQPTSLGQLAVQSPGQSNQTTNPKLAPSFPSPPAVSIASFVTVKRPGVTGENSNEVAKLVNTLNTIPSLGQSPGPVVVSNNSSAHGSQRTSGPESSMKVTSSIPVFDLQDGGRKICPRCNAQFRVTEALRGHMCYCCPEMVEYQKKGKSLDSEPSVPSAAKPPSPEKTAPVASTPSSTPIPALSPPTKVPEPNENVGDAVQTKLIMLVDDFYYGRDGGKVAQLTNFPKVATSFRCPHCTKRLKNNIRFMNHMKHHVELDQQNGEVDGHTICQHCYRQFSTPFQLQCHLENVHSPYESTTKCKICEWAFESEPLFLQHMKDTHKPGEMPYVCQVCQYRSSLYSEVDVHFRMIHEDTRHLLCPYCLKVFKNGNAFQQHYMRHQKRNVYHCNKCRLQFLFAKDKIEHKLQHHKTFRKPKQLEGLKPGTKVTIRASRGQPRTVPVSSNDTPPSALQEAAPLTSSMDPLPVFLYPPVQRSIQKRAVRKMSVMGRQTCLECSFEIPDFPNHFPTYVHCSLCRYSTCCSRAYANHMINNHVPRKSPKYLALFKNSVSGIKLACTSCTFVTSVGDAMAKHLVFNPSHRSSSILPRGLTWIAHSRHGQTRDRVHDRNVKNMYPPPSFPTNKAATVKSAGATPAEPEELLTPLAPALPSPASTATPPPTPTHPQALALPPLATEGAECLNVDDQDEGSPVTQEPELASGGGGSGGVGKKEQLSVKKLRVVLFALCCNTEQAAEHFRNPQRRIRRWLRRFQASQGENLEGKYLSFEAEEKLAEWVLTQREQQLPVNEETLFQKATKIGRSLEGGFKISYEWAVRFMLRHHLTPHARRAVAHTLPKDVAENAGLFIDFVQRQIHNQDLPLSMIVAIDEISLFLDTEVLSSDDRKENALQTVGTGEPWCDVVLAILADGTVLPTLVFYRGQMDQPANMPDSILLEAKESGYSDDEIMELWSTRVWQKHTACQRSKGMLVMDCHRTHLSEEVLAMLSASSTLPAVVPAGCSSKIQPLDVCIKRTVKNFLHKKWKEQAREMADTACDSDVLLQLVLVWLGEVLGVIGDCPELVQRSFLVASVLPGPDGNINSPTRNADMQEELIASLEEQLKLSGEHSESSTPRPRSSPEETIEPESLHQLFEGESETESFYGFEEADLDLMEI
active: [5] -0.483
inactive: [1] 0.009 | [6] 0.167 | [3] -0.028 | entinostat -0.031 | vorinostat -0.186 | citarinostat -0.206 | [4] -0.114

PIM1 isoform 2 (UniProt P11309)
Sequence of UniProt P11309 (P11309 whole entry, looked up): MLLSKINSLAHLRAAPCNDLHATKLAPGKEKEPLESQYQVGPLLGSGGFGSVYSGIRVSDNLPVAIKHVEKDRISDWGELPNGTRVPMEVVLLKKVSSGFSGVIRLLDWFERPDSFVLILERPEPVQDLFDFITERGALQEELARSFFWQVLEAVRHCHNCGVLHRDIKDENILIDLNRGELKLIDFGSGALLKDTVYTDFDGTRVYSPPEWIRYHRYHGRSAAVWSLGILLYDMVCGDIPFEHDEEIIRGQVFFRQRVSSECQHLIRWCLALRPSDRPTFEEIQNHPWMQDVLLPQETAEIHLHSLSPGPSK
inactive: [2] 0.388 | vorinostat -0.123 | silmitasertib 0.575

PSMA3 (UniProt H0YJ03)
inactive: [6] -0.059 | [3] -0.048 | citarinostat 0.081 | [5] 0.143

PPP2R5B (UniProt Q15173)
Sequence of UniProt Q15173 (Q15173 whole entry, looked up): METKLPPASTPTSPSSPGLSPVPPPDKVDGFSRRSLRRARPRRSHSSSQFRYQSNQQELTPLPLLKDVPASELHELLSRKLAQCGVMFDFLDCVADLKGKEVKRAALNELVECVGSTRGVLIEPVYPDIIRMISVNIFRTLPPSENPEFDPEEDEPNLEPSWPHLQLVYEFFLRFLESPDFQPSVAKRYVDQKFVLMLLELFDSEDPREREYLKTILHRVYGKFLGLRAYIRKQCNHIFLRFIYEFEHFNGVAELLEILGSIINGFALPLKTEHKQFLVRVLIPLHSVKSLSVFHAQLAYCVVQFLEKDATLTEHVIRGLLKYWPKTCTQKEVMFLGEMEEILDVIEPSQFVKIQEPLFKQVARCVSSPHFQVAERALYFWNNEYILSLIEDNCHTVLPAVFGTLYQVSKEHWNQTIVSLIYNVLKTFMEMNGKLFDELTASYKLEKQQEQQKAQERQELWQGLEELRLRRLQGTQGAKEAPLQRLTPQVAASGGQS
inactive: [6] 0.017 | [2] -0.167 | [3] -0.006 | vorinostat 0.112 | citarinostat 0.122 | silmitasertib 0 | [5] 0.127

PIAS4 (UniProt Q8N2W9)
inactive: [2] 0.094 | vorinostat -0.014 | silmitasertib -0.271 | [4] -0.404

PPP1R12C (UniProt Q9BZL4)
Sequence of UniProt Q9BZL4 (Q9BZL4 whole entry, looked up): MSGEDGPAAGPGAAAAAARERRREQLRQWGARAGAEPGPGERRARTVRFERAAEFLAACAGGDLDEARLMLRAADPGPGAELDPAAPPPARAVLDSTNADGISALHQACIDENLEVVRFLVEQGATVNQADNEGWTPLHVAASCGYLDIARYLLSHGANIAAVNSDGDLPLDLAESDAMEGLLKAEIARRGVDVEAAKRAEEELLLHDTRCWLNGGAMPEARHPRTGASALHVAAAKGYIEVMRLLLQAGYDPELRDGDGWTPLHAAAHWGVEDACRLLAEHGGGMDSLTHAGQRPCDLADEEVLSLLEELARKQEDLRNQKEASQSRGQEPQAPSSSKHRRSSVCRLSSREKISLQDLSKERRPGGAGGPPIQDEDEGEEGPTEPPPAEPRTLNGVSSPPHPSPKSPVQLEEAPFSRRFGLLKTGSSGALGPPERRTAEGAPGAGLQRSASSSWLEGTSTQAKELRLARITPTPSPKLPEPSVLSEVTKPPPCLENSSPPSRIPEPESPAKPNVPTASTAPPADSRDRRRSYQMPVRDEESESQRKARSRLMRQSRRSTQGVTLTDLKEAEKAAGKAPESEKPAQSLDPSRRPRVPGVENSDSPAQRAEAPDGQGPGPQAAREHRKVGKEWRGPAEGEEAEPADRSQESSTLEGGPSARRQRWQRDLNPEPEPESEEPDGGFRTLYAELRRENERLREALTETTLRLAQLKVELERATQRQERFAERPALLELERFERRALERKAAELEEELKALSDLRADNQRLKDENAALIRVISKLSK
inactive: [1] -0.151 | [2] -0.031 | [3] -0.022 | entinostat 0.072 | vorinostat 0.487 | citarinostat -0.008 | silmitasertib 0.122 | [4] -0.073 | [5] -0.278
